Screening data as filed in PubChem.
These entries were drawn from the full list.
aSyn 5UTR act: Activators via SNCA 5'UTR binding, MLPCN. alpha-synuclein 5'UTR reporter, activators screen. activity score, % (tested at 7.5 µM), hits read low. 300,000 compounds, 7.1% hits. AID 1814; in the data active means activity score below about -60%
A number is an active result.

For O=C(NC(C(=O)c1ccccc1)N1CCCCC1)c1ccccc1 (stereo not drawn) the results were aSyn 5UTR act -86.8.
For COc1cc(O)sc1C=Nc1ccc(Cl)cc1 the results were aSyn 5UTR act -92.1.
For Cc1ccc(NC(=O)C2=C(O)CCn3c2nc2ccccc23)cc1 the results were aSyn 5UTR act -131.1.
Screening C/C(=N\NC(=O)c1c(Cl)c(C)nn1C)c1cccc(NC(=O)COc2ccccc2)c1 returned aSyn 5UTR act -80.
Screening Cc1ccc(N2CS(=O)(=O)/C(=C/N(C)C)C2=O)cc1 returned aSyn 5UTR act -108.
For CCc1ccc(C(=O)Cn2ccsc2=N)cc1 the results were aSyn 5UTR act -101.5.
`CCCC(=O)Nc1nnc(/C=C/c2ccccc2)s1` gave aSyn 5UTR act -99.
CCCCOC(=O)c1ccc(-c2ccc(/C=N/NC(=S)NCC)o2)cc1 was read as aSyn 5UTR act -88.9.
`CC1CCN(C(=O)c2cc(-c3ccco3)on2)CC1` gave aSyn 5UTR act -139.9.
For Cc1cc(/C=C2/C(=N)N3C(c4ccccc4)=CSC3=NC2=O)c(C)n1-c1ccccc1 the results were aSyn 5UTR act -81.
NNC(=O)c1ccc(COc2ccc3c(c2)CCC3)o1 was read as aSyn 5UTR act -74.
`COc1ccc(/C=C2\CCn3c2nc2ccccc2c3=O)cc1OC` gave aSyn 5UTR act -256.1.
`CC(C)(C)c1ccc(OCc2ccc(C(=O)N/N=C/c3ccc([N+](=O)[O-])cc3)o2)cc1` gave aSyn 5UTR act -138.
Screening Cc1csc2nc(CCNS(=O)(=O)c3cccs3)cn12 returned aSyn 5UTR act -141.1.
Screening COc1ccc2nc(SCC(=O)Nc3cc(C)on3)c(C#N)cc2c1 returned aSyn 5UTR act -103.
`CC(=O)Nc1ccc(C(=O)NCCc2ccccc2)cc1` gave aSyn 5UTR act -131.3.
`Cc1nc(-n2[nH]c3c(c2=O)CCCC3)[nH]c(=O)c1Cc1ccccc1` gave aSyn 5UTR act inactive.
Screening CCOc1ccc(NC(=S)NC(=O)c2ccco2)cc1 returned aSyn 5UTR act -250.
`O=C(N/N=C/c1ccc([N+](=O)[O-])o1)c1cc2ccccc2o1` gave aSyn 5UTR act inactive.
`CCN(CC)C(=O)c1cc2c(=O)n3ccccc3nc2s1` gave aSyn 5UTR act -125.
Screening C=CCc1ccc(OCCn2nnc3ccccc32)c(OC)c1 returned aSyn 5UTR act -248.1.
For FCCCOc1ccc(/C=N/OCc2c(Cl)cccc2Cl)cc1 the results were aSyn 5UTR act -94.
For Cc1ccc(NC(=O)CSc2ncc(-c3ccccc3)n2C(=O)c2ccccc2)cc1 the results were aSyn 5UTR act -64.3.
For O=C(Nc1cccnc1)c1cnc2ccccc2n1 the results were aSyn 5UTR act -73.
Screening COc1cccc(CNC(=O)c2nnn(CC(=O)Nc3ccc(Br)cc3)c2N)c1 returned aSyn 5UTR act inactive.
Screening Cc1nc(C)c(-c2ccc(SCc3ccccc3F)nn2)s1 returned aSyn 5UTR act -151.
Screening CCN(CC)C(=O)C(=O)Nc1ccc(F)c(Cl)c1 returned aSyn 5UTR act -131.
COc1ccc(/C=N/Nc2cc(C)nc3ccccc23)cc1 was read as aSyn 5UTR act -84.6.
Screening COc1ccc(-c2nnc(SCc3nc4ccccc4s3)n2C(C)C)cc1 returned aSyn 5UTR act -106.8.
For Cc1ccc2nc(N(CCN(C)C)C(=O)c3cc(Cl)sc3Cl)sc2c1 the results were aSyn 5UTR act -133.
`CCN=c1scc(C)n1/N=C/c1ccsc1` gave aSyn 5UTR act -226.0.
Screening Cn1c(N)c(C(=O)/C=C/c2ccccc2)c(=O)[nH]c1=O returned aSyn 5UTR act -140.
`CC1CCC/C(=C\Nc2ccc(O)cc2)C1=O` (stereo not drawn) gave aSyn 5UTR act -116.
Screening CCOC(=O)Nc1nc(-c2ccc(F)cc2F)cs1 returned aSyn 5UTR act -148.
`CC(C)NC(=O)c1ccc(-c2ccccc2C(F)(F)F)o1` gave aSyn 5UTR act -130.7.
c1ccc2c3c([nH]c2c1)-c1[nH]ncc1CC3 was read as aSyn 5UTR act -117.
For COCCNC(=O)c1ccc2c3n(nc2c1)-c1ccc(C)cc1CO3 the results were aSyn 5UTR act -150.5.
Cc1ccc(-c2nc3ccccc3s2)cc1NC(=O)c1ccc2c(c1)OCO2 was read as aSyn 5UTR act -76.
Cn1cc(C(=O)Nc2ccc3c(c2)CCC3)cn1 was read as aSyn 5UTR act -105.
Screening O=C(Nc1ccc(-c2noc(COc3ccccc3Cl)n2)cc1)c1ccco1 returned aSyn 5UTR act -139.9.
`Cc1ccc2c(c1)C1CN(C)CCC1N2C(=O)Nc1ccc(Cl)cc1` (stereo not drawn) gave aSyn 5UTR act -66.1.
For Cc1cc(/C=C2/NC(=O)N(c3ccccc3)C2=O)c(C)n1-c1cccnc1 the results were aSyn 5UTR act -149.
`CC1CC1c1ccc(/C=C(\C#N)C(=O)Nc2ccc(Cl)cc2)o1` (stereo not drawn) gave aSyn 5UTR act -328.
`Cc1ccc(NC(=O)CSc2ccc(-c3ccc4c(c3)OCO4)nn2)cc1F` gave aSyn 5UTR act -76.0.
For Cn1c(NCc2ccccc2Cl)nc2ccccc21 the results were aSyn 5UTR act -163.8.
`COc1ccc(/C=N/Nc2nc(N)cc(Cl)n2)cc1OC` gave aSyn 5UTR act -74.5.
Screening Cc1cc2ncn(/N=C/c3ccc([N+](=O)[O-])s3)c2cc1C returned aSyn 5UTR act -117.3.
Screening c1ccc2nc3c(nc2c1)[nH]c1ccccc13 returned aSyn 5UTR act -170.6.
For CC(C)(C)C1=CC=C(C(C)(C)C)C(=O)C1=O the results were aSyn 5UTR act -72.8.
For COc1ccc(-n2ncc3c(NCC4CCCO4)ncnc32)cc1 (stereo not drawn) the results were aSyn 5UTR act -140.3.
Screening CCOC(=O)c1sc(=NC(=O)c2ccc(C)c(C)c2)n(C)c1C returned aSyn 5UTR act -283.
For CCc1c(-c2ccccc2)nc2sc3c(c2c1N)CCCC3 the results were aSyn 5UTR act -113.
For COc1ccc(NC(=S)Nc2ncccc2C)c(OC)c1 the results were aSyn 5UTR act -93.
Screening Cc1ccc(/C=C/c2nc3ccccc3s2)s1 returned aSyn 5UTR act inactive.
COc1cc(/C=C/C(=O)c2ccc(O)cc2)ccc1OCC#N was read as aSyn 5UTR act -134.
Screening N/C(=N\OC(=O)CCC1CCCC1)c1ccccn1 returned aSyn 5UTR act -133.
For O=C(CCl)Nc1c(C(=O)Nc2ccc3c(c2)OCCO3)oc2ccccc12 the results were aSyn 5UTR act -139.
For Cc1ccc(Cn2ccc(NC(=O)c3noc4c3CCCC4)n2)cc1 the results were aSyn 5UTR act -110.7.
`C#CC[N+](C)(C)CCCCCCCCCCCC` gave aSyn 5UTR act inactive.
`CC(=O)Nc1ccc(/C=C/c2nc(-c3ccccc3O)n[nH]2)cc1` gave aSyn 5UTR act -202.2.
For Cc1ccc2c(c1)[nH]c1c(=O)n(Cc3ccco3)cnc12 the results were aSyn 5UTR act -118.4.
`O=C(CCNc1ccc(Cl)cc1)c1cccs1` gave aSyn 5UTR act -89.3.
CC(=O)Oc1ccccc1-c1nc(/C=C/c2ccccc2)no1 was read as aSyn 5UTR act -162.0.
For CCCCCOc1ccc(C(=O)CCN2CCOCC2)cc1 the results were aSyn 5UTR act -72.
For Clc1nc2ccccc2cc1/C=N/Nc1nc2ccccc2[nH]1 the results were aSyn 5UTR act -97.
`Cc1ccc(-c2nc(C=Nc3ccccc3)c(O)o2)cc1` gave aSyn 5UTR act -102.
Screening CC1CCc2sc(NC(=S)NC(=O)c3ccccc3)c(C#N)c2C1 (stereo not drawn) returned aSyn 5UTR act -141.
For O=C(Nc1cccc2c1CCCC2)c1cc([N+](=O)[O-])ccc1Cl the results were aSyn 5UTR act -79.4.
For O=C1/C(=N\S(=O)(=O)c2cccs2)C([n+]2cccc(Cc3ccccc3)c2)=C([O-])c2ccccc21 the results were aSyn 5UTR act inactive.
